Reference: PubChem BioAssay AID1159580 (chemical genetic matrix, 2015)
Several values for one entry are separate records, joined by “and”; a condition that tells them apart may be missing. Equal entries are not always repeated. Screen size: about 5,500 compounds; about 2,000 (36%) were called active. Another 18% or so got no clear call; they are omitted. The list shows a part of the results. A number with no mark means an inactive call. No stated cut-off is given here; in the data, active means normalized growth mostly below about 0.91 (no sharp cut-off); inconclusive means no clear call, values can overlap the other calls; inactive means mostly above about 0.92.

Assay: chemical genetic growth profiling, strain panel (AID 1159580);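 further: tested at 20 µM; growth read once vehicle control cultures reached saturation at 30 °C; 1 = growth at the plate median or of vehicle wells; lower values mean less growth of the strain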
Settings: growth OD

In the case of `CNCCC(Oc1ccc(C(F)(F)F)cc1)c1ccccc1` (stereo unspecified), the normalized growth (S. cerevisiae deletion strains, locus YJR075W, strain HOC1, hits give low values) is reported as 0.985 and 1.01, the normalized growth (S. cerevisiae deletion strains, locus YKL009W, strain mrt4, hits give low values) is reported as 0.959 and the normalized growth (S. cerevisiae deletion strains, locus YKL068W, hits give low values) is reported as 1. It also gave a normalized growth (S. cerevisiae deletion strains, locus YKL085W, strain MDH1 (second series), hits give low values) of 0.999, a normalized growth (S. cerevisiae deletion strains, locus YKL085W, strain MDH1, hits give low values) of 0.999 and a normalized growth (S. cerevisiae deletion strains, locus YKL160W, strain elf1, hits give low values) of 0.984. The normalized growth (S. cerevisiae deletion strains, locus YKL190W, strain CNB1, hits give low values) was 1.01, the normalized growth (S. cerevisiae deletion strains, locus YKR001C, strain vps1, hits give low values) was 1.01 and the normalized growth (S. cerevisiae deletion strains, locus YKR026C, strain gcn3, hits give low values) was 0.983. For the same molecule, the normalized growth (S. cerevisiae deletion strains, locus YKR091W, strain srl3, hits give low values) was 0.991, the normalized growth (S. cerevisiae deletion strains, locus YLL001W, strain dnm1, hits give low values) was 0.979 and the normalized growth (S. cerevisiae deletion strains, locus YLL026W, hits give low values) was 0.987. For the same molecule, the normalized growth (S. cerevisiae deletion strains, locus YLL041C, strain sdh2, hits give low values) was 0.988, the normalized growth (S. cerevisiae deletion strains, locus YLR027C, strain aat2, hits give low values) was 0.99 and the normalized growth (S. cerevisiae deletion strains, locus YLR039C, strain RIC1, hits give low values) was 1.41 [resistant] (active). The normalized growth (S. cerevisiae deletion strains, locus YLR058C, strain SHM2, hits give low values) was 1.01, the normalized growth (S. cerevisiae deletion strains, locus YLR102C, strain apc9, hits give low values) was 0.987 and the normalized growth (S. cerevisiae deletion strains, locus YLR113W, strain HOG1, hits give low values) was 1.01. For the same molecule, the normalized growth (S. cerevisiae deletion strains, locus YLR221C, strain rsa3, hits give low values) was 0.985, the normalized growth (S. cerevisiae deletion strains, locus YLR258W, strain gsy2, hits give low values) was 0.99 and the normalized growth (S. cerevisiae deletion strains, locus YLR262C, strain YPT6 (second series), hits give low values) was 1.04. The normalized growth (S. cerevisiae deletion strains, locus YLR262C, strain YPT6, hits give low values) was 1.46 [resistant] (active), the normalized growth (S. cerevisiae deletion strains, locus YLR268W, strain sec22, hits give low values) was 0.985 and the normalized growth (S. cerevisiae deletion strains, locus YLR320W, strain mms22, hits give low values) was 0.968. The normalized growth (S. cerevisiae deletion strains, locus YLR330W, strain CHS5, hits give low values) was 1.01, the normalized growth (S. cerevisiae deletion strains, locus YLR342W, strain FKS1 (second series), hits give low values) was 0.982 and the normalized growth (S. cerevisiae deletion strains, locus YLR342W, strain FKS1, hits give low values) was 0.988. For the same molecule, the normalized growth (S. cerevisiae deletion strains, locus YLR357W, strain rsc2, hits give low values) was 0.977, the normalized growth (S. cerevisiae deletion strains, locus YLR370C, strain arc18, hits give low values) was 0.981 and the normalized growth (S. cerevisiae deletion strains, locus YLR371W, strain rom2, hits give low values) was 0.985. For the same molecule, the normalized growth (S. cerevisiae deletion strains, locus YLR384C, strain iki3, hits give low values) was 0.97, the normalized growth (S. cerevisiae deletion strains, locus YLR418C, strain cdc73, hits give low values) was 0.983 and the normalized growth (S. cerevisiae deletion strains, locus YML016C, strain PPZ1, hits give low values) was 1.02. The normalized growth (S. cerevisiae deletion strains, locus YML032C, strain rad52, hits give low values) was 0.998, the normalized growth (S. cerevisiae deletion strains, locus YML120C, strain ndi1, hits give low values) was 0.993 and the normalized growth (S. cerevisiae deletion strains, locus YML124C, strain tub3, hits give low values) was 0.992. The normalized growth (S. cerevisiae deletion strains, locus YMR058W, strain fet3, hits give low values) was 0.99, the normalized growth (S. cerevisiae deletion strains, locus YMR078C, strain ctf18, hits give low values) was 0.999 and the normalized growth (S. cerevisiae deletion strains, locus YMR125W, strain sto1, hits give low values) was 0.989. For the same molecule, the normalized growth (S. cerevisiae deletion strains, locus YMR129W, hits give low values) was 0.998, the normalized growth (S. cerevisiae deletion strains, locus YMR205C, strain PFK2, hits give low values) was 0.967 and the normalized growth (S. cerevisiae deletion strains, locus YMR223W, strain ubp8, hits give low values) was 0.996. It also gave a normalized growth (S. cerevisiae deletion strains, locus YMR231W, strain pep5, hits give low values) of 0.992, a normalized growth (S. cerevisiae deletion strains, locus YMR263W, strain SAP30, hits give low values) of 0.995 and a normalized growth (S. cerevisiae deletion strains, locus YMR307W, strain GAS1, hits give low values) of 1.09. For the same molecule, the normalized growth (S. cerevisiae deletion strains, locus YNL067W, strain RPL9B, hits give low values) was 1.01, the normalized growth (S. cerevisiae deletion strains, locus YNL071W, strain lat1, hits give low values) was 0.993 and the normalized growth (S. cerevisiae deletion strains, locus YNL128W, strain TEP1, hits give low values) was 0.992 and 1.03. For the same molecule, the normalized growth (S. cerevisiae deletion strains, locus YNL153C, strain GIM3, hits give low values) was 1.01, the normalized growth (S. cerevisiae deletion strains, locus YNL175C, strain NOP13, hits give low values) was 1.01 and the normalized growth (S. cerevisiae deletion strains, locus YNL183C, strain NPR1, hits give low values) was 0.986. For the same molecule, the normalized growth (S. cerevisiae deletion strains, locus YNL197C, strain WHI3, hits give low values) was 0.979, the normalized growth (S. cerevisiae deletion strains, locus YNL209W, strain ssb2, hits give low values) was 1.01 and the normalized growth (S. cerevisiae deletion strains, locus YNL224C, strain SQS1, hits give low values) was 1.04. The normalized growth (S. cerevisiae deletion strains, locus YNL233W, strain BNI4, hits give low values) was 1.01, the normalized growth (S. cerevisiae deletion strains, locus YNL248C, strain rpa49, hits give low values) was 0.99 and the normalized growth (S. cerevisiae deletion strains, locus YNL250W, strain rad50, hits give low values) was 0.996. The normalized growth (S. cerevisiae deletion strains, locus YNL271C, strain bni1, hits give low values) was 0.99, the normalized growth (S. cerevisiae deletion strains, locus YNL298W, strain CLA4, hits give low values) was 0.988 and the normalized growth (S. cerevisiae deletion strains, locus YNL307C, strain MCK1, hits give low values) was 0.993. For the same molecule, the normalized growth (S. cerevisiae deletion strains, locus YNL322C, strain KRE1 (second series), hits give low values) was 0.986, the normalized growth (S. cerevisiae deletion strains, locus YNL322C, strain KRE1, hits give low values) was 1 and the normalized growth (S. cerevisiae deletion strains, locus YNR049C, strain mso1, hits give low values) was 0.987. For the same molecule, the normalized growth (S. cerevisiae deletion strains, locus YNR052C, strain pop2, hits give low values) was 1, the normalized growth (S. cerevisiae deletion strains, locus YOL006C, strain TOP1, hits give low values) was 0.884 and the normalized growth (S. cerevisiae deletion strains, locus YOL012C, strain htz1) was 0.953. For the same molecule, the normalized growth (S. cerevisiae deletion strains, locus YOL147C, strain pex11, hits give low values) was 0.995, the normalized growth (S. cerevisiae deletion strains, locus YOR001W, strain rrp6, hits give low values) was 0.985 and the normalized growth (S. cerevisiae deletion strains, locus YOR061W, strain CKA2, hits give low values) was 1.01. It also gave a normalized growth (S. cerevisiae deletion strains, locus YOR069W, strain VPS5, hits give low values) of 0.998, a normalized growth (S. cerevisiae deletion strains, locus YOR070C, strain gyp1, hits give low values) of 0.99 and a normalized growth (S. cerevisiae deletion strains, locus YOR080W, strain dia2, hits give low values) of 0.997. For the same molecule, the normalized growth (S. cerevisiae deletion strains, locus YOR083W, strain WHI5 (second series), hits give low values) was 0.908, the normalized growth (S. cerevisiae deletion strains, locus YOR083W, strain WHI5, hits give low values) was 0.982 and the normalized growth (S. cerevisiae deletion strains, locus YOR106W, strain vam3, hits give low values) was 0.986. The normalized growth (S. cerevisiae deletion strains, locus YOR136W, strain idh2, hits give low values) was 0.99, the normalized growth (S. cerevisiae deletion strains, locus YOR144C, strain elg1, hits give low values) was 0.995 and the normalized growth (S. cerevisiae deletion strains, locus YOR184W, strain ser1, hits give low values) was 1. It also gave a normalized growth (S. cerevisiae deletion strains, locus YOR231W, strain MKK1, hits give low values) of 1.02, a normalized growth (S. cerevisiae deletion strains, locus YOR265W, strain rbl2, hits give low values) of 0.995 and a normalized growth (S. cerevisiae deletion strains, locus YOR270C, strain vph1, hits give low values) of 0.9. The normalized growth (S. cerevisiae deletion strains, locus YOR290C, strain snf2, hits give low values) was 0.981, the normalized growth (S. cerevisiae deletion strains, locus YOR316C, strain cot1, hits give low values) was 1 and the normalized growth (S. cerevisiae deletion strains, locus YPL051W, strain arl3, hits give low values) was 0.992. The normalized growth (S. cerevisiae deletion strains, locus YPL055C, strain LGE1, hits give low values) was 1.02 and 1, the normalized growth (S. cerevisiae deletion strains, locus YPL078C, strain atp4, hits give low values) was 0.983 and the normalized growth (S. cerevisiae deletion strains, locus YPL106C, strain sse1, hits give low values) was 0.971. The normalized growth (S. cerevisiae deletion strains, locus YPL240C, strain hsp82, hits give low values) was 0.997, the normalized growth (S. cerevisiae deletion strains, locus YPL241C, strain CIN2, hits give low values) was 1 and the normalized growth (S. cerevisiae deletion strains, locus YPL256C, strain CLN2, hits give low values) was 1.06. The normalized growth (S. cerevisiae deletion strains, locus YPR119W, strain clb2, hits give low values) was 1, the normalized growth (S. cerevisiae deletion strains, locus YPR141C, strain kar3, hits give low values) was 0.999 and the normalized growth (S. cerevisiae deletion strains, locus YPR163C, strain tif3, hits give low values) was 0.998. It also gave a normalized growth (S. cerevisiae deletion strains, locus YPR167C, strain met16, hits give low values) of 0.992, a normalized growth (S. cerevisiae deletion strains, strain wtn01, hits give low values) of 1.01 and a normalized growth (S. cerevisiae strains, strain wild type, hits give low values) of 0.998.
